# Source: ChEMBL document CHEMBL1201862, “PubChem BioAssay data set” (2004)
# Measured potencies and affinities stand elsewhere.
# Assay: M. tuberculosis growth inhibition, dose response, 7H9 media, purified and synthesized compounds, set 4 (AID 504857); call rule not given here
# Assay type: functional
smiles,measurement,value
Nc1c(C(=O)NC2CCCCC2)nsc1C(=O)OCC(=O)NC1CCCCC1,IC90,> 71.1 µM (active)
